Compound activity deposited in PubChem BioAssay by National Center for Advancing Translational Sciences (NCATS).
This is a sample that favours compounds with a hit; in the whole collection about 1.9% have one here.
IL2 activator – activators of IL-2. IL-2 activation reporter assay, cell-based qHTS; stimulated with anti-CD3/CD4/CD28 beads; in transgenic mouse T cells. AID 652025. activation, % (series mostly up to about 46 µM). 360,000 tested, 0.065% active; in the data active means activation above about 50%; inconclusive means mostly about 30% to 49%
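Screening format: compound pinned onto unstimulated transgenic mouse T cells, 60 min incubation, then anti-CD3/anti-CD4/anti-CD28 bead stimulation for 18 hours at 37 degrees C, followed by EGFP and DsRed detection.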
BRCA1 expr act – activators of BRCA1 expression; MCF7-BRCA1-FFLuc reporter, luminescence, 48 h; response scale: scaled: vehicle 0%, 10 µM genistein 100%; Potency, µM (highest dose often 46.1 µM), most hits filed as activators; 380,000 tested, 1.1% active; AID 624202; further: nearly all actives have a fitted effect of over 80% in size
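Activators of BRCA1 expression were detected as increased firefly luciferase luminescence in engineered MCF7 cells after 48 h compound incubation. Signals were scaled to genistein 10 microM as full activation.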
RXFP1 antagonist – blocks the human relaxin receptor RXFP1; Q9HBX9; HEK293-RXFP1, relaxin-stimulated cAMP HTRF, 30 min; hits give low values; activity change, negative = inhibition, % at 57.5 µM; 350,000 tested, 0.59% active; AID 1259400;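 active means activity change of -60% or lower, but not beyond a set lower limit; inconclusive means change between -60% and -40%, or beyond the set limit; inactive means change above -40%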
Target sequence (Q9HBX9 whole entry, looked up): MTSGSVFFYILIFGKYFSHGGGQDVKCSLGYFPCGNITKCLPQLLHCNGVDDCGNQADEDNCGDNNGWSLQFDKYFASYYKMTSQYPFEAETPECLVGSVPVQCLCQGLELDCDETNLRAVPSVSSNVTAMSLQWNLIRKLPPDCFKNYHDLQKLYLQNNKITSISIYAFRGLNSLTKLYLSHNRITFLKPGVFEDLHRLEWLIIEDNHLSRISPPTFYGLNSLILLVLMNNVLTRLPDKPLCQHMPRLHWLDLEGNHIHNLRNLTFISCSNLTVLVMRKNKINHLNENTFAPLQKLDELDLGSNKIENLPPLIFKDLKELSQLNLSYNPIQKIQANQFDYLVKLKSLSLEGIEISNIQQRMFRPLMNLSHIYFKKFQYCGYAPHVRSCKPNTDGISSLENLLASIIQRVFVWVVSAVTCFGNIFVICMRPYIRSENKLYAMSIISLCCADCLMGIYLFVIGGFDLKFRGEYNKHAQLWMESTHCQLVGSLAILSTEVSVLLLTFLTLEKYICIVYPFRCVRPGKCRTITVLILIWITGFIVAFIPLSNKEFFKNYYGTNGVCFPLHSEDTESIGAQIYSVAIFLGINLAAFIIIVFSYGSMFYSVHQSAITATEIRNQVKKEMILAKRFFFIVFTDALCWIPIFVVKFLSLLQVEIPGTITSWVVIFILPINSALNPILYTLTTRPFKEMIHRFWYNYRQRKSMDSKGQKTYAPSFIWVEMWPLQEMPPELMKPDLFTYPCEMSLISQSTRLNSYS
RXFP1 agonist – activates the human relaxin receptor RXFP1 | HEK293T-RXFP1 cAMP TR-FRET, 30 min; response scale: percent of porcine relaxin response, buffer zero | Potency, µM (titrated, usually from 57.5 µM), most hits filed as activators | 370,000 tested, 0.3% active; further: nearly all actives have a fitted effect of over 60% in size
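Agonist response is measured as cAMP accumulation in an RXFP1-transfected HEK293T line under PDE4 inhibition. Values are scaled between buffer-only and 29 nM porcine relaxin, and EC50s come from standard Hill equation fits.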
Giardia kill – kills Giardia lamblia; Giardia lamblia trophozoite viability; activity change, % at 7.66 µM, hits read low; 340,000 tested, 0.15% active; in the data active means activity change below about -80%; inconclusive means between about -30% and that limit;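 further: parasites exposed to compound for two days anaerobically before the ATP read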
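Trophozoites 100 cells/well + cpd; 48 hrs, 37 deg C, anaerobic. ATPLite 1-Step added, 15-30 min RT, luminescence read (ATP-based viability).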
NPSR antag – neuropeptide S receptor (human) antagonism, cAMP | CHO-NPSR cells, cAMP TR-FRET, antagonist mode | Potency, µM (titrated, usually from 38.3 µM), usual class: inhibitors | 220,000 tested, 1% active | AID 1461; further: nearly all actives have a fitted effect of over 50% in size
Numbers stand for hits; i = inactive; ? = inconclusive; nt = no result shown; [ ] = remark or other dose. Unless noted, the call rests on the fitted dose curve; in most records, active means well fitted curve in the direction sought with a large enough effect; inconclusive means small, poorly fitted or top-dose-only effect, or another doubt; inactive means no such curve, though single readings can be large; an effect the other way counts as inactive or inconclusive.

SMILES	IL2 activator	BRCA1 expr act	RXFP1 antagonist	RXFP1 agonist	Giardia kill	NPSR antag
CN(C)c1ccc(/C=C2\C=Cc3ccccc32)cc1	nt	3.55µM	nt	nt	nt	nt
COc1ccc(/C=C/CN2CCCC(CO)(Cc3cccc(Cl)c3)C2)cc1 (stereo not given)	i	i	-69.3	i	i	?
COc1ccc2c(=O)c3ccccc3oc2c1	i	?	i	i	i	nt
CC(C)(C)c1csc(NNC(=O)c2ccc(Cl)cc2)n1	i	i	-95	i	i	i
CCCC1OC2C[C@@H]3[C@H]4CCC5=CC(=O)C=C[C@]5(C)[C@H]4C(O)C[C@]3(C)[C@]2(C(=O)CO)O1 (stereo not given in full)	nt	i	nt	nt	i	nt
O=C(Cc1ccccc1)N/N=C/c1ccc([N+](=O)[O-])s1	i	i	i	i	-90.9	i
COC(=O)c1ccc(COC(=O)CNC(=O)c2ccc(OC)cc2)cc1	i	5µM	i	nt	i	nt
Brc1ccc(-c2ccc(CNCCSc3nnnn3-c3ccccc3)o2)cc1	nt	nt	i	14.1µM	nt	nt
COc1ccccc1CC(Cc1nc2ccccc2[nH]1)c1nc2ccccc2[nH]1 (stereo not given)	i	i	-67	i	i	i
COc1ccccc1/C=C/C=N/NC(=O)c1ccccn1	i	5.01µM	i	i	i	i
Cc1ccc2c(c1)c1c(n2CC(O)CN2CCCCC2C)CCCC1 (stereo not given)	i	i	-92	i	i	i
COC(=O)C(Cc1csc2ccc(Cl)cc12)NC(=O)c1ccc(Cl)cc1 (stereo not given)	i	i	-68	i	i	i[7.67 µM]
CCCSC(=S)c1c(C)[nH]n(-c2ccccc2)c1=O	i	i	-70	i	i	?
O=C1Nc2ccc(Br)cc2/C1=C/C(=O)c1ccccc1	i	i	-82	nt	i	nt
CN(C1=C(N2CCCCC2)C(=O)c2ccccc2C1=O)c1ccccc1	i	i	i	i	i	12.6µM
Cc1nc(-n2[nH]c3c(c2=O)CCCC3)[nH]c(=O)c1Cc1ccccc1	i	i	i	i	i	7.9µM
CCCOc1ccccc1Cn1c(=O)sc2ccccc21	nt	nt	-62.2	i	nt	nt
C/C(Cc1ccccc1)=N\NC(=O)c1cccnc1	i	i	i	i	i	i
Fc1ccc(-c2nc(-c3c[nH]c4ccccc34)cs2)cc1	nt	i	nt	nt	nt	nt
Cc1ccc(-c2cc(C(=O)N/N=C/c3ccc([N+](=O)[O-])o3)c3ccccc3n2)o1	i	i	i	i	-92.3	nt
O=C1c2ccccc2C(=O)N1c1cccc(O)c1	nt	i	nt	nt	i	nt
Cc1ccsc1C(=O)OCC(=O)N1CCc2ccccc2C1	i	7.9µM	i	i	i	i
Cc1cccc(OC(C)C(=O)N2CCC(c3nc4ccccc4o3)CC2)c1C (stereo not given)	nt	nt	-63	i	nt	nt
COc1ccccc1C=NNc1ccc([N+](=O)[O-])cn1	73	i	i	nt	i	nt
COc1ccc(C(O)(CCC(C)C)C(CN2CCOCC2)c2ccccc2)cc1 (stereo not given)	i	i	?	i	i	nt
SMILES	IL2 activator	BRCA1 expr act	RXFP1 antagonist	RXFP1 agonist	Giardia kill	NPSR antag
Cc1ccc2c(c1)c(C)c(C)n2CC(O)CN1CCCCC1C (stereo not given)	i	i	nt	i	i	?
Cc1cccc(NC(=O)Nc2cc(C)cc(C)n2)c1	i	3.55µM	i	i	i	i
O=S(=O)(Nc1ccc(-c2nc3cccnc3s2)cc1)c1ccccc1F	i	10µM	i	i	i	i
CN(C)c1ccc(/C=C/c2cnnc3ccccc23)cc1	nt	i	nt	nt	nt	nt
O=S(=O)(Nc1ccccn1)c1ccc(-n2cccn2)cc1	i	i	-108	i	i	nt
COc1cc(S(=O)(=O)O)c(C)cc1N=Nc1c(O)ccc2cc(S(=O)(=O)O)ccc12	nt	i	nt	nt	nt	nt
CC(/C=N/N1CCN(c2ccccc2)CC1)=C\c1ccco1	i	6.31µM	i	i	i	i
CN(C)c1ccc(CCc2ccnc3ccccc23)cc1	nt	i	nt	nt	nt	nt
O=C(OCC(=O)N1CCc2ccccc2C1)c1c(F)cccc1Cl	i	6.3µM	i	nt	i	nt
Cc1cc(N/N=C/c2ccc([N+](=O)[O-])o2)nc2ccccc12	i	i	i	i	-82.3	i
COc1ccc(NC(=O)CN(C)C(=O)CNC(=O)c2sc3ccccc3c2Cl)cc1	i	7.9µM	i	i	i	nt
O=S(=O)(Nc1ccccn1)c1ccc(Cl)cc1	i	i	i	i	i	i
Cc1nc2cc(-c3ccc(Br)cc3)[nH]n2c(=O)c1Cl	i	4.5µM	i	i	i	nt
O=C(c1cccs1)N1CCc2c([nH]c3ccccc23)C1c1ccccn1 (stereo not given)	i	i	i	i	i	?
CC(=O)c1cccc(Nc2cc(C)nc3nc(-c4ccccc4C)nn23)c1	nt	i	nt	i	nt	nt
CCOc1ccc(-c2nnn(CCC#N)n2)cc1OC	i	i	i	i	i	i
CCOC(=O)C1CCN(C(=O)c2cc3c(ccc4ccccc43)o2)CC1	i	?	i	i	i	nt
CCCN1CNc2c(c(=O)[nH]c(=S)n2CCc2ccc(OCC)c(OCC)c2)C1	nt	i	nt	nt	i	nt
CSc1ccc(CN2CCC(CO)(Cc3ccc(Cl)cc3)CC2)cc1	i	i	-81	i	i	?
O=c1c(-c2cc3ccccc3o2)[n+]([O-])c2ccccc2n1OCc1ccccn1	i	i	i	i	?	?
O=C(Cn1c(=O)c(CNc2ccccc2)cc2cc3c(cc21)OCCO3)Nc1ccccc1Cl	nt	i	i	?	i	nt
CCN(CC)c1ccc(-n2nc3cc(C)c(NC(=O)c4ccccc4C)cc3n2)c(C)c1	nt	i	i	i	i	nt
COc1cccc(C2=NN(C(C)=O)C(c3cn(-c4ccccc4)nc3-c3cccs3)C2)c1 (stereo not given)	nt	i	nt	i	nt	nt
CCN1CCc2c(sc(NC(=S)NC(=O)c3cccc(F)c3)c2C(N)=O)C1	nt	i	nt	nt	i	nt
CCc1nc(SCc2ccc(Br)cc2)n[nH]1	i	10µM	i	i	i	nt
SMILES	IL2 activator	BRCA1 expr act	RXFP1 antagonist	RXFP1 agonist	Giardia kill	NPSR antag
CC1CCCC(NCC(O)COC(c2ccc(F)cc2)c2ccc(F)cc2)C1C (stereo not given)	i	i	-69	i	i	i
CC(=O)c1cc2c(=O)c3ccccc3oc2nc1C	i	10µM	i	nt	i	nt
O=C(Nc1ccc(Oc2c(F)c(F)c(F)c(F)c2F)cc1)OC1CCN2Cc3ccccc3N=C12 (stereo not given)	i	i	i	i	i	2µM
O=C(c1ccc2c3n(nc2c1)-c1ccccc1CO3)N1CCCCC1	i	?	nt	i	?	i
O=C1S/C(=C\C=C\c2ccco2)C(=O)N1c1ccc(O)cc1	i	?	-62.9	i	i	i
CC(C)Oc1ccc(C(=O)NCc2cccs2)cc1	i	13µM	i	i	i	i
